In all, about 310,000 compounds went through this assay and about 14,000 (4.5%) showed an effect of 50% or more. Effects have a minus sign here. The sample holds strong results, similar compounds and a random draw of the others, so the mix is not that of the screen.
Target: human ether-à-go-go-related gene (hERG) potassium channel (human, UniProt Q12809)
Experiment: primary screen, population patch clamp on CHO cells stably expressing hERG; higher = less effect of the substance
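Also: peak tail current of the secondary pulse compared with the same well before compound.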

Sequence of human ether-à-go-go-related gene (hERG) potassium channel (Q12809 whole entry, looked up): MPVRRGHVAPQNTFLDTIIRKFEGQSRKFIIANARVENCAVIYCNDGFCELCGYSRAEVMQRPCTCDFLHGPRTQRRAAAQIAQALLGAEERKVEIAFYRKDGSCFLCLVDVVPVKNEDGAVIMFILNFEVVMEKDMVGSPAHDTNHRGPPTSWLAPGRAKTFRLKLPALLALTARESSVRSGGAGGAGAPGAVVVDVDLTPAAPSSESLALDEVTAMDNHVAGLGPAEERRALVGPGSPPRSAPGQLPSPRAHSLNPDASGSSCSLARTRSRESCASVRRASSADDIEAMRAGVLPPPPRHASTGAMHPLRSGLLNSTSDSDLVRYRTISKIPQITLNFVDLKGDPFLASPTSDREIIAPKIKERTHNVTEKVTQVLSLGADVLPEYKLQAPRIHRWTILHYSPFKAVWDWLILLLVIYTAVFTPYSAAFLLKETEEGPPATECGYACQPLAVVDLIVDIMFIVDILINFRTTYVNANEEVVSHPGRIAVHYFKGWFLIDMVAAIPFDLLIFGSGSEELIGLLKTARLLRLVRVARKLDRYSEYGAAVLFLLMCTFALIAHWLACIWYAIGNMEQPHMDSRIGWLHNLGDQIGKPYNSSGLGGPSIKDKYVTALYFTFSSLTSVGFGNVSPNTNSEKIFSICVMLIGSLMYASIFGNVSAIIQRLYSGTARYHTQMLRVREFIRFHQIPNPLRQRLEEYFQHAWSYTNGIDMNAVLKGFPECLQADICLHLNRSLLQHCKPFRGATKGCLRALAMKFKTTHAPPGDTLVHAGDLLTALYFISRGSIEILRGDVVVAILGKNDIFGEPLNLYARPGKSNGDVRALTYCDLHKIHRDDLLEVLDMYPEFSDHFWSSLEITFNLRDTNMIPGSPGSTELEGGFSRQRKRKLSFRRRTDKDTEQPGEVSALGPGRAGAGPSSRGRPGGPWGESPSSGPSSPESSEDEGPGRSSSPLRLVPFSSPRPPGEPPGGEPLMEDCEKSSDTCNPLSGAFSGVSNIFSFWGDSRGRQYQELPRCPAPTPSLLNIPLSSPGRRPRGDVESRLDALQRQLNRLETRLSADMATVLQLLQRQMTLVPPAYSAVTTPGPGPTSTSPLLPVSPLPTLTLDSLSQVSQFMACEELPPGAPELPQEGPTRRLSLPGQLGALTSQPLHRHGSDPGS

| SMILES | hERG current change (%, negative = inhibition) at 10uM [%] |
| --- | --- |
| O=C(O)c1ccc(CSc2nnc(-c3ccc(Cl)cc3)o2)cc1 | 26.5 |
| CCN1CCN(c2cc(C)c3cc(NC(=O)c4cccc(OC)c4)ccc3n2)CC1 | -50.9 |
| COC(=O)c1ccc(N2CCN(CCNC(=O)Nc3ccc(OC)cc3)CC2)cc1 | -0.192 |
| Cc1ccsc1-c1nc(CN2CCCC2c2ccc(F)cc2)c(C)o1 (stereo not shown) | 24.9 |
| Cc1ccc(Cn2ccc(NC(=O)c3cc(-c4ccc(Br)cc4)on3)n2)cc1 | 22.6 |
| Cc1ccc(S(=O)(=O)N/N=C/c2ccc(OCC(=O)Nc3ccccc3Cl)cc2)cc1 | 1.73 |
| COc1ccc(NC(=O)CN(C)C(=O)CN2C(=O)NC3(CCCCC3)C2=O)cc1 | 3.29 |
| OCCC1CN(Cc2ccsc2)CCN1C1CCCC1 (stereo not shown) | -9.06 |
| Cc1nc2c(-c3ccc(F)cc3)c(C)nn2c(C)c1CCC(=O)NC(C)CCc1ccco1 (stereo not shown) | -68.8 |
| CC1CCC(NS(=O)(=O)c2ccc(N3CCCC3=O)cc2)CC1 (stereo not shown) | 1.51 |
| COc1ccc(N2CCN(C(=O)c3ccc(Br)o3)CC2)cc1 | -17 |
| COc1ccccc1NC(=O)N(Cc1ccco1)Cc1cc2cc(C)cc(C)c2[nH]c1=O | -2.39 |
| O=C(CN1CCN(c2ccc(F)cc2)CC1)N1CCOCC1 | 12.9 |
| CCCCOc1ccc(C(=O)NCC(=O)N2CC=C(c3ccccc3)CC2)cc1 | 16.8 |
| COC(=O)C1=C(c2ccc(F)cc2OCc2ccccc2)C[C@@H]2CC[C@H]1N2C(=O)NCc1cccc(OC)c1 | 2.72 |
| O=C(CSc1nnc(-c2c[nH]c3ccccc23)n1-c1ccc(F)cc1)NCc1ccco1 | -22 |
| C[NH+](C)CCCN1c2ccccc2Sc2ccc(Cl)cc21.[Cl-] | -65.3 |
| COc1cc(C(=O)N/N=C/c2ccc(OC)c(CN3CCN(c4ccc(F)cc4)CC3)c2)ccc1O | -75.3 |
| COc1ccccc1NC(=O)CSc1nc2sc3c(c2c(=O)n1-c1ccccc1)CCN(C)C3 | -26 |
| O=C(Nc1cnn(Cc2ccc(F)cc2)c1)c1cnccn1 | -3.09 |
| Br.COC(=O)c1ccc(CN2CCSC2=N)cc1 | 6.85 |
| Cc1ccc(S(=O)(=O)N2CCC(C(=O)OCC(=O)N(C)Cc3ccccc3)CC2)cc1C | -12 |

| SMILES | hERG current change (%, negative = inhibition) at 10uM [%] |
| --- | --- |
| COc1cc(C(=O)OCCN2CCCCC2)ccc1O.Cl | 3.87 |
| COCCCNC(=O)c1ccc(-n2nc(C(F)(F)F)cc2-c2cccs2)cc1 | -30.6 |
| COc1ccc(S(=O)(=O)Nc2ccccc2C(=O)N2CCOCC2)cc1C | -0.937 |
| CCCn1nc(Oc2nc(NCC)nc(NC(C)C)n2)ccc1=O | 1.01 |
| Cc1ccc(C)c(C(=O)Nc2c(C(N)=O)oc3ccccc23)c1 | 5.52 |
| COc1ccc(Cl)cc1NC(=O)CN1CCC(n2nnc3cc(C)ccc32)CC1 | -24.2 |
| c1ccc2oc(-c3[nH]ncc3CN(Cc3ccncc3)CC3CCCO3)cc2c1 (stereo not shown) | -22.6 |
| COC(=O)c1cc(S(=O)(=O)NCC2CCN(Cc3ccc(C)cc3)CC2)c[nH]1 | -73.8 |
| CCn1c(SCC(=O)N/N=C/c2ccc(O)c(OC)c2)nc2ccccc21 | 2.36 |
| c1ccc(CN2CCC3(CC2)Nc2ccccc2CO3)cc1 | -21.9 |
| CC(C)CCn1c(SCCN2CCOCC2)nc2c1c(=O)[nH]c(=O)n2C | -17.7 |
| COc1ccc(N2C(=O)CCC(C(=O)N3CCN(c4ccccn4)CC3)C2c2ccc(F)cc2)cc1 (stereo not shown) | -48.2 |
| N#C/C(=C\c1ccc(-c2ccc(C(=O)O)cc2)o1)C(=O)Nc1ccc(F)cc1 | 25.6 |
| COc1cc(C(=O)NCC(=O)NC(C)c2ccc(-n3ccnc3)cc2)cc(OC)c1OC (stereo not shown) | -3.06 |
| CN1CCN(C(=O)c2ccccc2-c2nc(-c3ccccc3)no2)CC1 | -25.5 |
| COC(=O)c1ccc(C(=O)OC)c(NC(=O)CS(=O)(=O)Cc2ccccc2)c1 | -53.2 |
| N#Cc1ccc(Oc2ccc(/C=N/O)cn2)cc1 | -73.7 |
| COc1cccc(CNC(=O)C(C)n2nc(C)n3c(cc4occc43)c2=O)c1 (stereo not shown) | 7.17 |
| O=C(O)CC1S/C(=N\N=C2\C(=O)Nc3ccccc32)N(c2ccc(O)cc2)C1=O (stereo not shown) | -53.7 |
| CN1CCN(c2ccc(NC(=O)c3ccco3)cc2Cl)CC1 | -16.8 |
| CC(NS(=O)(=O)c1ccc(Br)cc1)C(=O)NC1CCCCCC1 (stereo not shown) | 5.35 |
| CCN(CC)CCCNC(=O)c1c(O)c2ccccc2n(Cc2ccccc2)c1=O.Cl | -63.8 |

| SMILES | hERG current change (%, negative = inhibition) at 10uM [%] |
| --- | --- |
| Cc1ccccc1NC(=O)c1ccc(CN2CCC(Cc3ccccc3)CC2)cc1 | -52.2 |
| c1ccc2c(c1)NC(c1ccncc1)n1c-2nc2ccccc21 (stereo not shown) | -66.2 |
| O=C(Cn1cc2c(n1)CCCCC2)NC1CCCCCC1 | 0.992 |
| O=C(CN1CCCCCCC1)Nc1ccc(Cl)cc1Cl | 35.9 |
| O=C(CCn1nc(-c2ccc(Cl)cc2)ccc1=O)NCc1ccccn1 | -32 |
| CCC(C)(C(=O)NC1CCCCC1)N(C(=O)CNC(=O)c1ccccc1)c1c(C)n(C)n(-c2ccccc2)c1=O (stereo not shown) | 10.1 |
| CCOC(=O)N1CCN(c2cc(C)c([N+](=O)[O-])cc2F)CC1 | -8.16 |
| Cc1cc(CN2CCCC(CO)(Cc3cccc(Cl)c3)C2)n[nH]1 (stereo not shown) | -43.2 |
| Cc1ccc(S(=O)(=O)NNC(=S)Nc2c(Cl)cccc2Cl)cc1 | 16.8 |
| Cc1ccc(C(=O)N/C(=C\c2cccs2)C(=O)NCCCn2ccnc2)cc1 | -70.3 |
| COc1cc(CN2CC=C(c3ccc(F)cc3)CC2)cc(OC)c1 | -57.3 |
| Cc1[nH]nc2c1C(c1cccs1)C(C#N)=C(N)O2 (stereo not shown) | 5.07 |
| Cc1cccc(Oc2nc(CN3CCOCC3)nc3sc4c(c23)CCCC4)c1 | -29.7 |
| CC(NC(=O)c1cc2c(=O)n3ccccc3nc2n(CC2CCCO2)c1=N)c1ccccc1 (stereo not shown) | -75.2 |
| O=C(NCCCn1ccnc1)c1cn(-c2ccccc2)nc1-c1ccc(F)cc1 | -64 |
| O=C(CN1CCN(S(=O)(=O)c2ccc(F)c(F)c2)CC1)Nc1ccccc1C(=O)NC1CC1 | -72.3 |
| N#Cc1ccccc1OCCCN1CCC(Cc2ccccc2)CC1.O=C(O)C(=O)O | -80 |
| Cc1c(NC(=O)C(C)OC(=O)CNC(=O)c2ccc(C(C)(C)C)cc2)c(=O)n(-c2ccccc2)n1C (stereo not shown) | 13.2 |
| CC(=O)Nc1ccc(S(=O)(=O)N2CCN(Cc3cccc([N+](=O)[O-])c3)CC2)cc1.O=C(O)C(=O)O | -3.41 |
| CCN(CC)c1ccc(C(=O)OCC(=O)Nc2sccc2C#N)cc1 | 12.2 |
| CCc1ccc(NC(=O)CCNS(=O)(=O)c2cccc3nsnc23)cc1 | -14.9 |
| Cc1cc(SCC(=O)Nc2cccc(S(N)(=O)=O)c2)c(C)cc1Br | 30.8 |

| SMILES | hERG current change (%, negative = inhibition) at 10uM [%] |
| --- | --- |
| CCOc1ncccc1C(=O)NNC(=O)c1ccc(NS(=O)(=O)c2cccs2)cc1 | 13 |
| Cc1ccccc1C(=O)N1CCC(C(=O)N(C)CC(=O)Nc2cccc(F)c2)CC1 | 12.4 |
| COc1ccc(Cn2cc(C(=O)c3ccccc3)c(=O)c3cc(OC)ccc32)cc1 | -31.3 |
| CC(C)COc1ccc(C(=O)CCN2CCCCC2)cc1.Cl | -41.4 |
| CCOC(=O)C1CCN(C(=O)CN(c2cc(OC)ccc2OC)S(=O)(=O)c2ccccc2)CC1 | -2.73 |
| CC1=NN(C(=O)Cc2ccc(C)cc2)C(O)(c2cccnc2)C1 (stereo not shown) | 10.1 |
| CC1(c2ccc(OC(F)F)cc2)NC(=O)N(CC(=O)Nc2ccccc2)C1=O (stereo not shown) | -51.3 |
| O=C(O)c1cccc(NC(=O)C23CC4CC(C2)CC(n2cnc(Cl)n2)(C4)C3)c1 | 6.02 |
| Oc1c(C(c2cccs2)N2CCN(c3cccc(Cl)c3)CC2)sc2ncnn12 (stereo not shown) | -26.5 |
| COc1ccc(-n2cc(-c3ccccc3)c3c(NN4CCOCC4)ncnc32)cc1 | -40.6 |
| CC(=O)c1cccc(NC(=O)N2CCC(c3ccc(C)cc3)C2)c1 (stereo not shown) | -13.8 |
| CN=C1SC(C(=O)O)CC(=O)N1C (stereo not shown) | 19.1 |
| CCOC(=O)C1CCN(C(=O)CCc2c(C)nc3cc(-c4ccccc4)nn3c2C)CC1 | -78.5 |
| O=C(CSc1nnc(COc2ccccc2)n1-c1ccccc1)c1ccccc1 | 11.2 |
| CCNC(=S)NNC(=O)Cn1c(=O)c2c(ncn2CCOC)n(Cc2ccccc2)c1=O | 15.3 |
| CC1CCCN(CCCNC(=O)c2cc3c(Cl)nc4ccccc4c3s2)C1 (stereo not shown) | -55.6 |
| Cc1nccn1Cc1ccccc1 | 25.1 |
| O=C(CN1CCSCC1)N/N=C/c1ccccc1F | 0.735 |
| Cc1ccccc1C(CC(=O)c1cccs1)C(C#N)C#N (stereo not shown) | 20.2 |
| COc1cc2[nH]c3c(=O)n(CCN4CCCCC4)cnc3c2cc1OC | 6.02 |
| Cc1ccc(-c2nc(NCc3ccco3)c3ccccc3n2)cc1 | 4.65 |
| CC(=O)c1ccc(N2CCN(C(=O)Nc3ccc(C(C)C)cc3)CC2)cc1 | -63.7 |
